Measured values published in PubChem BioAssay AID1566 (Sanford-Burnham Center for Chemical Genomics, 2009).
Out of some 290,000 compounds screened, about 1,800 (0.62%) were called active. Only a selection was taken, and actives are over-represented in it overall. Unmarked numbers belong to inactive results. Rule as the data show it: active = inhibition above about 50%; inactive = the rest.

Test: NOD2 signaling inhibitors, cell-based, luminescence, uHTS, HEK293 (AID 1566)
Settings: HEK293 NOD2/NF-kB luciferase reporter, at 4 µM, stronger effect = higher value

SMILES	inhibition
C/C(=N/NC(=O)Cc1c(C)[nH][nH]c1=O)c1ccc(O)cc1	-3%
COc1ccc(-c2nc(CN3CCN(c4ccccc4OC)CC3)c(C)o2)cc1	1.8%
O=C(CCCOc1ccc(Cl)cc1Cl)Nc1ccccn1	-183%
COc1ccc(OCC(=O)Nc2cccc(NC(=O)c3ccco3)c2)cc1	1.8%
Cc1cc(CN(C)C(=O)c2cc(COc3ccc4ncccc4c3)on2)on1	28.5%
Cc1ccc(C(C#N)c2ccc3c(C(F)(F)F)cc(C(F)(F)F)nc3n2)cc1 (stereo unspecified)	19.1%
COc1ccccc1NS(=O)(=O)c1cc(NC(=O)c2cc3ccccc3oc2=O)ccc1C	-25.3%
Cc1cccc(C(=O)c2cn[nH]c2-c2ccccc2O)c1	-3.8%
CCCCc1oc2ccccc2c1C(=O)c1cc(I)c(OCCN(CC)CC)c(I)c1	14.9%
CN1CCc2nc(NC(=O)COc3ccc4ccccc4c3)sc2C1	-39.7%
CCc1ccc(C(O)(C(C)C)C(CN2CCOCC2)c2ccccc2)cc1 (stereo unspecified)	0.6%
Fc1ccc2[nH]c3c(N4CCN(Cc5ccc6c(c5)OCO6)CC4)ncnc3c2c1	55.3% (active)
CCCNC(=S)N1CCC(C(=O)c2ccc(OC)cc2)CC1	15.3%
O=S(=O)(c1ccc(NCc2ccc(F)cc2)nc1)N1CCCC1	12.4%
CCCCCN1C=CC(=C2C(=O)c3ccccc3C2=O)C=C1	73.5% (active)
CSc1ncccc1C(=O)OCC(=O)c1cc(C)n(CC2CCCO2)c1C (stereo unspecified)	5.9%
CCCCn1c(N)c(N(CCOC)C(=O)c2ccc(Cl)c(S(=O)(=O)N3CCCC3)c2)c(=O)[nH]c1=O	-2.8%
Cc1cccc2sc(NC(=O)CSc3nnnn3C)nc12	-7%
Cc1cccc(NS(=O)(=O)c2ccc(C(=O)NCCCN3CCOCC3)cc2)c1C	14.9%
Cc1cc(OCC(=O)Nc2ccncc2)ccc1Cl	39.6%
Cc1nc(N/N=C/c2ccccn2)sc1C	56.9% (active)
CCCCCc1nc2sc3c(c2c(=O)n1NC(=O)c1ccc([N+](=O)[O-])cc1)CC(C)(C)OC3	5.3%
O=C(O)c1cc(N/N=C/c2ccc3c(c2)OCO3)ccc1Cl	-118%
Cc1ccccc1NC(=O)N1CCCC(c2nc(-c3ccc(F)cc3)no2)C1 (stereo unspecified)	7.4%
O=C1C=C(c2ccccc2)C[C@H](c2cccs2)[C@H]1n1cnc([N+](=O)[O-])c1	3.4%
COc1ccc(-c2noc(CCC(=O)O)n2)cc1	11.3%
